In the library only some 21% were active in any assay of this set; here they are far more common.
Shiga toxin inh = blocks Shiga toxin action in Vero cells. inhibition, % at 38.7 µM. AID 2315. 290,000 tested, 9.2% active. Vero cells, Shiga toxin protein synthesis inhibition reporter; in the data active = inhibition mostly above about 28%, no sharp cut-off; inactive = mostly below about 43%; note: 0% is about no effect
Cycloheximide cs = counter-screen hit for Shiga toxin inhibitors, cycloheximide; cell reporter, cycloheximide protein synthesis inhibition counterscreen; max response, %; 300,000 tested, 12% active; in the data active = max response mostly above about 13%, no sharp cut-off; inactive = mostly below about 14%; note: read at 38.3 µM for the half of the compounds with a filed dose; 0% is about no effect
HCV inhibitor = blocks hepatitis C virus; 340,000 tested, 3.4% active; Potency, µM (series often up to 41.8 µM), inactives show at the top dose activity change, negative = inhibition, most hits filed as inhibitors; Huh7.5.1 HCVcc-Cre infection, luciferase reporter, 44 h; AID 651820; note: potency is the fitted concentration of half-maximal effect; % is set by controls: 0 for no effect and ±100 for the full control effect
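Compounds are dispensed onto cells plated 4 h earlier at 1,000 per well, with HCVcc-Cre virus (about 0.5 moi) added next. Following 44 h of culture, luminescent signal is measured for 15 sec after 15 min with substrate at room temperature.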
Pf growth 96h = P. falciparum growth inhibition at 96 hour, primary screen for plastid delayed-death inhibitors | P. falciparum luciferase reporter growth, 96 h | Potency, µM (titrated, usually from 28.7 µM), without a hit: top-dose activity change, negative = inhibition, actives largely listed as inhibitors | 320,000 tested, 6.9% active | AID 504834; note: potency is the fitted concentration of half-maximal effect; % is set by controls: 0 for no effect and ±100 for the full control effect
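Compounds incubated with erythrocytes infected by luciferase-expressing P. falciparum (2% hematocrit, 0.05% parasitemia final) for 96 hours, 37 C in 5% CO2. Growth inhibition scored as decreased luciferase luminescence.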
Pf growth 48h = P. falciparum growth inhibition at 48 hours (one generation). 310,000 tested, 5.9% active. P. falciparum luciferase growth in erythrocytes, 48 h. Potency, µM (top dose mostly 28.7 µM), for the others: at the highest dose activity change, negative = inhibition, hits mostly inhibitors; note: potency is the fitted concentration of half-maximal effect; % is set by controls: 0 for no effect and ±100 for the full control effect
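Read-out is firefly luciferase luminescence from an integrated reporter in P. falciparum, so falling signal marks reduced parasite growth. Infected erythrocytes were at 2% hematocrit and 0.1% parasitemia (final) in Albumax-supplemented RPMI 1640.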
HCMV inh = blocks human cytomegalovirus replication | HFF cells, HCMV-luciferase reporter, 72 h; stronger effect = lower value | activity change, negative = inhibition, % at 57.5 µM | 410,000 tested, 4.5% active | AID 1259415; in the data active = activity change below about -60%; inconclusive = no clear call, values can overlap the other calls; inactive = above about -39%; note: % is set by controls: 0 for no effect and ±100 for the full control effect
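HFF cells seeded 16 h at 37C, treated with compounds, infected with luciferase-reporter HCMV at MOI 1 PFU/cell; luciferase read at 72 h post infection, normalized to buffer-only and Salinomycin controls.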
* marks the source's active call; other numbers are inactive results; u = inconclusive; x = no result shown; + = active, no number; [ ] = remark or other dose. Unless noted, calls come from the whole dose curve; as a rule, active = well fitted inhibition curve with a large enough effect; inconclusive = small, poorly fitted or top-dose-only effect, or another doubt; inactive = no such curve, though single readings can be large or run the other way.

SMILES	Shiga toxin inh	Cycloheximide cs	HCV inhibitor	Pf growth 96h	Pf growth 48h	HCMV inh
Nc1nc2ccccc2n1C(=O)c1ccccc1	-14	3	-11%	123%	-49%	-19
COc1ccc(CNC(=O)OCCN2CCN(S(=O)(=O)c3ccc(C)cc3)CCC2=O)cc1	-8	-2	-2%	u	0%	-65*
COC(=O)c1cc(OC)c(OC)cc1NC(=O)c1cccc(C)c1	-7	-1	u	-17%	u	u
Cc1cccc(N2CCN(C(=O)CS(=O)(=O)Cc3nc(-c4ccccc4F)oc3C)CC2C)c1 (stereo not drawn)	0	-2	13µM*	51%	u	-31
CCOC(=O)c1c(NC(=O)C2C3CCC(O3)C2C(=O)O)sc(C)c1-c1ccc(C)cc1 (stereo not drawn)	13	4	-17%	53%	17%	35
COc1cc(OC)c2ccc(=O)oc2c1C(CC(=O)N1CCOCC1)c1ccc(N(C)C)cc1 (stereo not drawn)	-15	-4	1%	u	u	-9
Cc1cc(NC(=O)c2ccc(F)cc2)ccc1-c1cc2ccccc2oc1=O	x	x	x	x	x	-10
N#Cc1ccc(OCC(=O)N2CCN(S(=O)(=O)c3ccc(Cl)s3)CC2)cc1	x	x	u	u	u	-61*
COc1cccc(CNC(=O)CN2C(=O)CSc3ccc(S(=O)(=O)N4CCOCC4)cc32)c1	9	8	4%	14%	4%	0
COc1ccc(/C=C2\CCCC3C2=NN(C(=O)CSc2ncn[nH]2)C3c2ccc(OC)cc2)cc1 (stereo not drawn)	-11	-3	13µM*	u	u	-23
COc1ccccc1Cn1c(=O)c2ccccc2n2c(Sc3ncnc4sccc34)nnc12	-16	-1	10µM*	17%	u	u
C[C@H](CO)N1C[C@H](C)[C@@H](CN(C)S(=O)(=O)c2cccs2)Oc2ccc(NC(=O)Cn3cnnn3)cc2C1=O	x	x	13%	x	x	-20
COc1ccc2c(c1)cc(C(=O)N[C@@H](CCSC)C(=O)N1CCC(C(=O)O)CC1)n2C	-7	1	11%	2%	13%	58
O=C(/C=C/c1ccccc1Cl)N(Cc1ccc(Cl)cc1)C1CCS(=O)(=O)C1 (stereo not drawn)	-5	4	-12%	u	-7%	-28
O=C(CC(Nc1ccccc1)C(=O)O)c1ccccc1 (stereo not drawn)	139*	37*	2%	x	174%	44
O=C(CSc1ccc2ccccc2n1)Nc1ccc(N2CCOCC2)cc1	49*	31*	u	-1%	334%	41
O=C(CCSc1ccc(Cl)c(Cl)c1)NC12CC3CC(CC(C3)C1)C2	77	27*	u	1%	u	31
COCCn1c(=S)[nH]c2cc(C(=O)N3CCN(c4cccc(Cl)c4)CC3)ccc2c1=O	-8	-2	u	12µM*	-1%	14
COc1ccc(C(=O)Nn2cnc3ccccc3c2=O)c(OC)c1	39*	26*	16%	462%	241%	115
C[C@H]1CN([C@@H](C)CO)C(=O)CCCn2nncc2CO[C@@H]1CN(C)C(=O)c1ccncc1	x	x	x	x	x	23
Cn1c(SCCCC(=O)c2ccc(F)cc2)nnc1-c1ccncc1	-6	9	-23%	10µM*	u	-33
COc1ccc(C)cc1NC(=O)C1CCN(S(=O)(=O)c2cccs2)CC1	7	-2	11%	u	-11%	-32
Cc1ccc(NC(=O)CCN2C(=O)NC3(CCCC3)C2=O)c(C)c1	x	x	2%	6%	4%	11
O=C(O)c1cc(Nc2cc(Cl)c3nonc3c2[N+](=O)[O-])ccc1O	-3	3	-5%	15%	18%	31
CC1C(=O)N2CCCc3cc(NC(=O)C(=O)NCCc4c[nH]c5ccccc45)cc1c32 (stereo not drawn)	x	x	9%[8.37 µM]	4.1µM*	1.5µM*	85
SMILES	Shiga toxin inh	Cycloheximide cs	HCV inhibitor	Pf growth 96h	Pf growth 48h	HCMV inh
CN(c1ccccc1)S(=O)(=O)c1cccc(C(=O)Nc2cccc(C(=O)NC3CC3)c2)c1	x	x	u	6.6µM*	5.2µM*	-19
O=C(Nc1cc(C(F)(F)F)ccc1Cl)c1ccncc1	-9	-7	6%	-4%	20%	u
CN(C)N1C(=O)CC(NNC(=O)c2ccncc2)C1=O (stereo not drawn)	-5	-4	11%	1%	4%	16
CC1CCN(S(=O)(=O)c2ccc3c(c2)N(CC(=O)NCCN(C)C)C(=O)CS3)CC1	x	x	x	x	x	0
CCOCCN1CCN(c2c3c(nc4cc(-c5ccc(F)cc5)nn24)CCC3)CC1	-7	-7	3%	24%	u	16
CC(C)c1cnc2c(c1SCC(=O)Nc1ccc(C(N)=O)cc1)c(=O)n(C)c(=O)n2C	x	x	x	x	x	35
Cc1scc(C(=O)N/N=C/c2ccco2)c1C	53*	29*	1%	85%	147%	13
COc1ccc(NC(=O)O/N=C/c2ccccc2Cl)cc1	72*	30*	7%	39%	27%	27
CC(=O)OCC(=O)Nc1ccc(SC(F)F)cc1	-6	9	18%	3%	15%	-12
COc1cc(OC)c(NS(=O)(=O)c2c(C)nc3sc(C)cn3c2=O)cc1Cl	x	x	x	x	x	-11
CCOC(=O)Cc1c(C)nc2c(-c3ccc(Cl)cc3)c(C)[nH]n2c1=O	-9	-1	u	-2%	55%	-33
C=CCOC(=O)c1ccc(N2CCN(c3ccccc3)CC2)nc1	34	20*	12%	-15%	2%	-36
COc1ccc(C2CC(=O)C(C=NCCN3CCNCC3)=C(O)C2)cc1OC (stereo not drawn)	24	-6	x	13µM*	-1%	x
CN1CCN(Cc2nc3ccccc3c(=O)n2Cc2nc(-c3ccc([N+](=O)[O-])cc3)cs2)CC1	-36	-9	u	2.6µM*	u	u
CC(C)CN(C(=O)COC(=O)C1=COCCO1)c1c(N)n(Cc2ccccc2)c(=O)[nH]c1=O	x	x	7%	6%	-26%	-11
Cc1ccc2nc(-c3ccc(NC(=O)CSc4ccccc4)cc3)[nH]c2c1	+	33*	11µM*	u	u	u
CCOC(=O)c1c(C)nc2ccccc2c1C	15	25*	16%	x	28%	-20
NC(Cc1ccc(O)cc1)C(=O)NN=Cc1ccccc1Cl (stereo not drawn)	x	x	x	x	x	58

Screening results: PubChem BioAssay, National Center for Advancing Translational Sciences (NCATS)
